Assay outcomes as filed in PubChem BioAssay.
TEAD-YAP inh: TEAD-YAP interaction inhibition, primary screen, TEAD-YAP interaction inhibitor project, luminescence, HEK-TIYL cells | TEAD-Gal4/YAP UAS-luciferase luminescence | inhibition, % at 9.12 µM | 640,000 tested, 1.4% active | AID 1259422, 2018; in the data active means inhibition above about 32%;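 further: 0% = median of test compound wells and 100% = reference inhibitor wells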
MITF primary: MITF inhibitors, primary screen, biochemical, AlphaScreen, human. Microphthalmia-associated transcription factor (Homo sapiens), O75030. AlphaScreen MITF homodimerization, bead proximity signal. inhibition, % at 2.6 µM. 650,000 tested, 0.91% active. AID 1259374, 2018; in the data active means inhibition above about 50%;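 further: 0% = vehicle wells with protein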
FBW7 activator: FBW7 E3 ligase activators, primary screen, biochemical, AlphaScreen, human; 650,000 tested, 0.13% active; AlphaScreen FBW7–phospho-cyclin E peptide binding, activator screen; F-box/WD repeat-containing protein 7 (Homo sapiens), Q969H0; normalized activity (activation), % at 26.1 µM; in the data active means normalized activity above about 1.9%;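 further: purified mutant Fbw7 with reduced substrate affinity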
Target sequence (Q969H0 whole entry, looked up): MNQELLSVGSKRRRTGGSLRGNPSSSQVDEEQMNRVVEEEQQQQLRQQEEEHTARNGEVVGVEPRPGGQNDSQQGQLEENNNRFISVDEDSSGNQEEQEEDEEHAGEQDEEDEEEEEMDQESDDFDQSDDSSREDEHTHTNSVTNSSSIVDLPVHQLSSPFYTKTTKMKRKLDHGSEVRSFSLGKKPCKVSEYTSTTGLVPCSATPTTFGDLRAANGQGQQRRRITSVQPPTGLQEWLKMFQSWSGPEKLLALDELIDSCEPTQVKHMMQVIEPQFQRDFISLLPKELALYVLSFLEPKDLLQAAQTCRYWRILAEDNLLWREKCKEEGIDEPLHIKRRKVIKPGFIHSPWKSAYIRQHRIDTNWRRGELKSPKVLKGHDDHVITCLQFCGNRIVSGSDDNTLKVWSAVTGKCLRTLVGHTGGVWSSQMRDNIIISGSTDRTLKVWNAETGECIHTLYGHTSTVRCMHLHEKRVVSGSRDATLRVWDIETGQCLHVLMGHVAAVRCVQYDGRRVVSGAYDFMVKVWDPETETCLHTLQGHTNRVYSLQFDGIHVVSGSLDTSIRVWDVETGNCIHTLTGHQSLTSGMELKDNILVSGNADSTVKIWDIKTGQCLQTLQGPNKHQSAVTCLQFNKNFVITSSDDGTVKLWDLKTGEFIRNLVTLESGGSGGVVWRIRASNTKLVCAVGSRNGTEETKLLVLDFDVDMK
GPR151 activ: activators of human GPR151, primary screen, cell-based, PathHunter beta-arrestin, luminescence | 650,000 tested, 1% active | G-protein coupled receptor 151 (Homo sapiens), Q8TDV0 | PathHunter beta-arrestin GPR151 cells | activation, % at 11.2 µM; in the data active means activation above about 4.9%;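 further: 0% = median of compound wells and 100% = cells with positive control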
* = called active by the depositor. The list is not random: actives were taken first. Their share in the collection is about 3.5%.

SMILES	TEAD-YAP inh	MITF primary	FBW7 activator	GPR151 activ
N#C/C(=C\c1ccc(Cl)c([N+](=O)[O-])c1)c1nn(CCO)c(N)c1C#N	1	8	0	0
COc1cccc(/C=C2/SC(N3CCCC3)=NC2=O)c1OC	33*	-10	0	1
Cn1cnnc1SCc1ccccc1Cl	12	0	0	1
Nc1nc(C2CC2)c(Sc2sc(N)nc2C2CC2)s1	35*	7	0	1
COc1cc(-c2ncnn2-c2sc3c(c2C#N)CCCCC3)ccc1O	79*	-12	0	0
COc1cc(CO)ccc1OCC(=O)NC(C)(C)C	-7	-3	0	2
CSc1ccc2c(c1)NC(=O)CS2	17	-4	0	3
CC(C)CNC(=O)c1cc(-c2ccc(Cl)cc2)on1	-41	12	0	0
CC(C)OC(=O)c1sc2nc(-c3ccccc3)ccc2c1N	84*	-2	0	4
Cc1cc(C(=O)COC(=O)c2cccs2)c(C)n1Cc1cccs1	53*	14	0	-1
COc1ccccc1CNc1cc(C)ccc1OC	-2	62*	0	0
CCCCOc1ccc(C(=O)Nc2c3c(nn2C(C)(C)C)CSC3)cc1	-6	-4	0	-1
Nc1nc(Nc2ccncn2)nc2c1ncn2-c1ccccc1	-10	-4	4.2*	0
CN1C(=O)C2ON(c3ccc(Cl)cc3)C(c3ccccc3)C2C1=O (configuration not stated)	11	6	0	-1
CCN(CC)S(=O)(=O)c1ccc(F)c(C(=O)Nc2c(F)cc(F)cc2Br)c1	-4	4	0	0
Cc1ccc(NC(=S)c2ccccn2)cc1	51*	15	0	-9
FC(F)(F)c1cc(-c2ccc(Cl)cc2)nc(N2CCOCC2)n1	4	3	0	-2
O=C(Cn1c(=O)oc2cc(S(=O)(=O)N3CCCC3)ccc21)N1CCCCC1	11	4	0	1
O=C(Nc1cccc(Cl)c1Cl)c1cc(S(=O)(=O)NC2CCCCCC2)ccc1F	-3	8	0	0
Cc1ccc(NC(=S)N(Cc2ccccc2)Cc2cccs2)cc1C	57*	-7	0	1
CCOc1ccc(/C=C2\C(=O)NC(=S)N(CC)C2=O)c2ccccc12	8	14	0	-2
COc1ccc(/C=C/c2cc(C(=O)O)c3ccccc3n2)cc1	60*	1	0	-1
Cc1ccc(C(=O)[C@@H]2[C@@H](c3ccsc3)C(C#N)(C#N)[C@H]3C=Cc4ccccc4N23)cc1	6	-4	0	-1
O=C(NC1CC1)c1ccc2cncc(-c3ccccc3)c2n1	51*	5	0	5
COC(=O)C1=C(C)NC2=C(C(=O)CC(c3cccs3)C2)C1c1cc(OC)ccc1OC (configuration not stated)	33*	-5	0	3
SMILES	TEAD-YAP inh	MITF primary	FBW7 activator	GPR151 activ
Cc1ccc(NC(=O)c2n[nH]c3ccccc23)cc1Cl	-38	4	0	-4
CCCc1ccc(OCC(=O)c2ccc(O)cc2O)cc1	85*	5	0	-7
CCOC(=O)CSC1=C(C#N)C(c2cccc(Cl)c2)CC(=O)N1 (configuration not stated)	66*	7	0	-1
COC(=O)Cc1[nH]nc2c1C1(C(=O)N(Cc3ccccc3)c3ccccc31)C(C#N)=C(N)O2 (configuration not stated)	7	10	0	0
CC1CN(C(NC(=O)C(C)C)C(Cl)(Cl)Cl)CC(C)O1 (configuration not stated)	7	6	0	0
Cc1ccc(N2C(N)=C(C#N)C(c3cc(Br)cs3)C3=C2CCCC3=O)cc1 (configuration not stated)	34*	3	0	1
Cc1ccc(-c2nnc(Nc3cccc(O)c3)c3ccccc23)cc1	0	-9	0	0
Cc1cc(C)nc(Oc2ccc(N)cc2)n1	52*	16	1.9*	0
CCCCOc1ccc(-c2nn(-c3ccccc3)cc2/C=c2\sc3nc(=O)c(C)nn3c2=O)cc1	8	2	0	1
Cc1nc(NCCC2=CCCCC2)c2c3c(sc2n1)CCCC3	-38	0	0	-1
COc1cc(NS(=O)(=O)c2ccc(OC)c(C)c2C)c(OC)cc1Cl	54*	5	0	-1
